# Reference: PubChem BioAssay (NCI)
# About 79,000 compounds went through this panel and 15% of them were active in at least one assay; those are over-represented in the sample as a whole. Values without a mark were called inactive. The source made the active and inactive calls. Rule as the data show it: active = growth inhibition above about 70%; inactive = the rest.
# What was measured:
# [1] = NCI Yeast Anticancer Drug Screen. Data for the rad50 strain (AID 155);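 also: 0% = growth of vehicle-only cultures of the same strain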; conditions: S. cerevisiae rad50 strain growth inhibition, active compounds read high
# Summary of the method: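 Yeast carrying a defined DNA repair defect were exposed to test compounds, and growth was compared with vehicle-treated controls to give percent inhibition.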
# [2] = NCI Yeast Anticancer Drug Screen. Data for the mec2-1 strain (AID 157); conditions: S. cerevisiae mec2-1 strain, active compounds read high
# Summary of the method: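 Cells of the genetically defined mec2-1 yeast strain are incubated with test compound. Inhibition of growth is calculated against vehicle-treated controls.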
# [3] = NCI Yeast Anticancer Drug Screen. Data for the sgs1 mgt1 strain (AID 161);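 also: 0% = growth of cultures given vehicle only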; conditions: S. cerevisiae sgs1 mgt1 strain, active compounds read high
# Summary of the method: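 Genetically altered yeast, compound exposure, growth inhibition relative to vehicle.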
# [4] = NCI Yeast Anticancer Drug Screen. Data for the cln2 rad14 strain (AID 165);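 also: 0% = growth equal to vehicle treated cultures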; conditions: S. cerevisiae cln2 rad14 strain, active compounds read high
# Summary of the method: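 The screen exposed genetically defined yeast (cln2 rad14) to test compounds and scored growth inhibition relative to vehicle-treated controls.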
# [5] = NCI Yeast Anticancer Drug Screen. Data for the bub3 strain (AID 167); conditions: S. cerevisiae bub3 mutant strain, active compounds read high
# Summary of the method: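 Compounds were applied to a genetically altered yeast strain carrying a cell-cycle control defect. Growth inhibition was scored against vehicle-treated controls.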
# [6] = NCI Yeast Anticancer Drug Screen. Data for the mlh1 rad18 strain (AID 175); conditions: S. cerevisiae mlh1 rad18 strain growth inhibition, active compounds read high
# Summary of the method: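 Compound-treated yeast growth, normalised to vehicle controls. Strain bears defined DNA repair mutations.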
# [7] = at 5.0 µM (retest, dose inferred, filed as 0.5)
# [8] = at 50.0 µM (retest, dose inferred, filed as 5.0)
SMILES,"growth inhibition [1, 7]","growth inhibition [1, 8]",growth inhibition ([1]; at 50.0 µM),"growth inhibition [2, 7]","growth inhibition [2, 8]",growth inhibition ([2]; at 50.0 µM),"growth inhibition [3, 7]","growth inhibition [3, 8]",growth inhibition ([3]; at 50.0 µM),"growth inhibition [4, 7]","growth inhibition [4, 8]",growth inhibition ([4]; at 50.0 µM),"growth inhibition [5, 7]","growth inhibition [5, 8]",growth inhibition ([5]; at 50.0 µM),"growth inhibition [6, 7]","growth inhibition [6, 8]",growth inhibition ([6]; at 50.0 µM)
NC(=S)C(=S)N/C=C(/c1ccc(Cl)cc1)S(=O)(=O)Cc1ccc(Cl)cc1,1%,98% (active),97.3% (active),-17%,99% (active),96.2% (active),-3%,98% (active),96.8% (active),-19%,97% (active),94.8% (active),21%,98% (active),96.7% (active),4%,98% (active),97.3% (active)
CN(NC1OC(=O)c2ccccc21)c1ccc(C(F)(F)F)cc1[N+](=O)[O-] (stereo not given),46%,39%,65.7%,33%,36%,54.2%,43%,49%,55.1%,25%,31%,71.2% (active),43%,69%,36.2%,47%,48%,54.5%
O=[N+]([O-])c1ccc(/C=N/O)o1,20%,98% (active),98.2% (active),6%,99% (active),99.5% (active),5%,99% (active),99.2% (active),49%,98% (active),89% (active),13%,99% (active),99.6% (active),44%,99% (active),99% (active)
Cn1c2ccccc2c2cc3cnccc3cc21,-98%,95% (active),98.5% (active),-50%,73% (active),96.4% (active),-57%,82% (active),92.6% (active),-55%,88% (active),96.3% (active),-68%,89% (active),90.8% (active),-164%,93% (active),98.7% (active)
COc1ccc2[nH]cc(C(=O)O)c2c1,-4%,55%,38%,-5%,65%,2.6%,7%,31%,66.3%,0%,36%,40%,1%,46%,79.8% (active),-30%,84% (active),25%
COc1ccc(/C=N/NS(=O)(=O)c2ccc(C)cc2)cc1,13%,83% (active),94.2% (active),-5%,97% (active),67.9%,6%,98% (active),91.7% (active),18%,96% (active),45.4%,23%,94% (active),46.3%,46%,98% (active),97.3% (active)
CC12CCC(O)CC1=CCC1C2CCC2(C)c3nc(C#N)c(=N)n(O)c3CC12 (stereo not given),12%,96% (active),98.5% (active),0%,71% (active),98.7% (active),6%,93% (active),99.2% (active),4%,89% (active),98.5% (active),1%,81% (active),98% (active),44%,85% (active),99.2% (active)
CCCCCCCCC(=O)Cl,11%,82% (active),74.4% (active),9%,61%,47.9%,10%,64%,77.5% (active),6%,38%,27.1%,0%,77% (active),69.3%,6%,69%,88.3% (active)
Cc1cccc(/C=N/Nc2cc(C)nc3ccccc23)n1,1%,2%,92.7% (active),-3%,-3%,37.8%,-2%,35%,53.6%,5%,40%,53.8%,2%,7%,19.7%,-1%,34%,46.4%
CC1=Cc2cc3[n-]c(cc4nc(cc5[n-]c(cc1n2)cc5C)C(C)=C4CCC(=O)O)c(CCC(=O)O)c3C.[Pd+2],0%,72% (active),15.1%,2%,55%,26%,0%,80% (active),12.2%,-11%,61%,62.8%,-3%,69%,7.7%,-1%,73% (active),10.6%
O=C1C=CC(=O)C(c2ccc(Cl)cc2)=C1,45%,96% (active),90.8% (active),54%,97% (active),93% (active),33%,99% (active),92.8% (active),40%,99% (active),91.5% (active),44%,97% (active),92% (active),32%,98% (active),90.8% (active)
C=Cc1cc(O)cc2c1-c1ccc(O)c(C)c1CC2,10%,99% (active),99.7% (active),-22%,100% (active),99.8% (active),-1%,99% (active),99.8% (active),-3%,99% (active),99.6% (active),10%,99% (active),99.5% (active),-5%,99% (active),99.7% (active)
CC1(C)CC(=N/O)/C(=N/O)C(=N\NC(N)=S)/C1,7%,54%,69.9%,-2%,35%,49.1%,1%,63%,76.9% (active),-12%,28%,30.2%,-1%,47%,64.9%,-3%,62%,73.5% (active)
Oc1c(Br)cc(Br)cc1C=Nc1ccc(Br)cc1,68%,98% (active),80.8% (active),55%,99% (active),91.5% (active),72% (active),98% (active),89.6% (active),44%,99% (active),89.2% (active),73% (active),99% (active),89% (active),88% (active),98% (active),87.1% (active)
Nc1cc(Cl)ccc1S,79% (active),48%,99.5% (active),99% (active),89% (active),99.5% (active),83% (active),47%,99.5% (active),25%,53%,99% (active),31%,91% (active),99.3% (active),83% (active),75% (active),99.5% (active)
COc1ccc(C2(O)c3ccccc3C(=O)C2c2ccccn2)cc1 (stereo not given),99% (active),10%,99% (active),98% (active),-5%,99% (active),98% (active),-1%,99.3% (active),97% (active),-1%,98.8% (active),99% (active),7%,99.3% (active),99% (active),4%,98.9% (active)
Cc1cnc2cccc(Cl)c2c1Cl,3%,27%,80.8% (active),17%,11%,28.4%,19%,6%,35.5%,-42%,4%,34%,-4%,14%,27%,-15%,31%,20.6%
COc1cc2c(cc1O)CCN[C@@]21CS[C@H]2c3c(OC(C)=O)c(C)c4c(c3C(COC1=O)N1C2C2c3c(cc(C)c(OC)c3O)CC([C@@H]1O)N2C)OCO4 (stereo not given in full),98% (active),99% (active),92.7% (active),99% (active),99% (active),94% (active),99% (active),99% (active),93.4% (active),99% (active),99% (active),91.6% (active),99% (active),99% (active),93.2% (active),99% (active),99% (active),92% (active)
NC(=O)CC1CCC(c2ccccc2)CC1 (stereo not given),-1%,-59%,44%,-6%,-23%,6.95%,-1%,-14%,77.3% (active),2%,-8%,-47.6%,-12%,-53%,12.7%,0%,-31%,41.8%
CC1N(O)C(c2ccccc2)C(c2ccccc2)=[N+]1[O-] (stereo not given),16%,25%,-5.7%,11%,14%,-26.9%,16%,26%,-20.4%,22%,17%,8.8%,22%,26%,-20.9%,13%,22%,-37.4%
